# An excerpt weighted towards active compounds, which were near 11% of everything screened.
# hNpr1 antagonist – human Npr1 receptor antagonism. 76,000 tested, 1.6% active. HEK293 hNpr1 GloSensor cGMP, ANP-stimulated luminescence. Potency, µM (highest dose often 46.3 µM), without a hit: at the highest dose activity change, negative = inhibition, actives largely listed as inhibitors. P16066; calls by dose curve; further: nearly all actives have a fitted effect of over 60% in size
# Target sequence (P16066 whole entry, looked up): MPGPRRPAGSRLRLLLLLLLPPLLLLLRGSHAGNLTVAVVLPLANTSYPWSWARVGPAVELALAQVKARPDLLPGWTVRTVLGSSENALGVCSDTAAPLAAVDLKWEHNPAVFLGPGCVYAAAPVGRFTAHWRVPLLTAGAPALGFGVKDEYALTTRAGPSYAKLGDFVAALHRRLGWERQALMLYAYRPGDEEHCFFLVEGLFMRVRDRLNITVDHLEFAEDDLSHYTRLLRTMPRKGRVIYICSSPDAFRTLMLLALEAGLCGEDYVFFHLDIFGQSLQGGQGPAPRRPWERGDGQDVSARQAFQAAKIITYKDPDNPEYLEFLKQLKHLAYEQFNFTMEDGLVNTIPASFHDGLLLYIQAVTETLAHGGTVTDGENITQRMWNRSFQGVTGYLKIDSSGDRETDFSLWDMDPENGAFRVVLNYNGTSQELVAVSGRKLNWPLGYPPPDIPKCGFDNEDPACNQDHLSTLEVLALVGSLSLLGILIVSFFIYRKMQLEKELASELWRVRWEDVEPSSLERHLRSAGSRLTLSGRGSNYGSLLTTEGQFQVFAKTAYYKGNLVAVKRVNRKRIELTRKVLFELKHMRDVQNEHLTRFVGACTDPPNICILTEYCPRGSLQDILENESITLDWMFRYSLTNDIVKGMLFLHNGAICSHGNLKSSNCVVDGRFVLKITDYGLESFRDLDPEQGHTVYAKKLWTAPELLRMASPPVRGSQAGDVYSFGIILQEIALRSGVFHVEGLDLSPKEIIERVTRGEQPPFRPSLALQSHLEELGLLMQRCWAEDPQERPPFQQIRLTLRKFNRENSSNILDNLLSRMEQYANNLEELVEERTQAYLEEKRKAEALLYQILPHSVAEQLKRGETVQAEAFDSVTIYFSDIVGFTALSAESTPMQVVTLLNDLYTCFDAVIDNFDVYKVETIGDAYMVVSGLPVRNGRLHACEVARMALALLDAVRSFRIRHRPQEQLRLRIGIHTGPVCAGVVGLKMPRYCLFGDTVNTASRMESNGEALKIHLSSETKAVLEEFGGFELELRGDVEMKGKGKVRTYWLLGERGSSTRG
#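 Compound pre-incubated 30 min at room temperature on GloSensor-loaded HEK293 cells stably carrying hNpr1 and the pGS-40F cGMP biosensor. Stimulation uses hNppA at 0.1 nM final; luminescence is taken at baseline and 20 min post-agonist.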
# HEK293 tox – kills HEK 293 cells; 94,000 tested, 6.6% active; Potency, µM (top dose mostly 115 µM), for the others: top-dose activity change, negative = cytotoxicity, actives largely listed as inhibitors; HEK 293 viability, ATP luminescence (CellTiter-Glo), 48-72 h; AID 1345083; further: nearly all actives have a fitted effect of over 60% in size
#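 ATP-coupled CellTiter-Glo luminescence served as viability read-out, recorded 10 min after reagent addition at room temperature. HEK 293 cells, 250 cells/well, had been incubated with pintool-transferred compound for 48 or 72 hr at 37 degree Celsius.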
# 3T3 cytotox – cytotoxic compounds in NIH 3T3 cells | NIH 3T3 viability, CellTiter-Glo ATP luminescence, 48-72 h | 94,000 tested, 4.3% active | AID 1345082 | Potency, µM (highest dose often 96.7 µM), for inactives: top-dose activity change, negative = cytotoxicity, most hits filed as inhibitors; further: nearly all actives have a fitted effect of over 55% in size
#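 Viability of NIH 3T3 cells after 48 or 72 hr compound treatment at 37 °C was assessed by CellTiter-Glo, with luminescence imaged following a 10 min room-temperature step.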
# Luciferase inh – Photinus pyralis luciferase inhibition; P08659; purified P. pyralis luciferase, luminescence, biochemical; Potency, µM (titrated, usually from 115 µM), usual class: inhibitors; 76,000 tested, 2.5% active; further: nearly all actives have a fitted effect of over 65% in size
#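 Biochemical qHTS: compound (6-point titration) added to 10uM D-luciferin plus 10uM ATP in Tris acetate pH 7.5 buffer with Mg, Tween-20 and BSA, then purified enzyme at 10nM; light output imaged.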
# Active calls of the source: *; i = inactive; ? = inconclusive; nt = no result shown; ! = repeats disagree; [ ] = another dose, or the depositor's remark. Unless noted, the call rests on the fitted dose curve; in most records, active means well fitted curve in the direction sought with a large enough effect; inconclusive means small, poorly fitted or top-dose-only effect, or another doubt; inactive means no such curve, though single readings can be large; an effect the other way counts as inactive or inconclusive. On the % scale 0 is the no-effect control and ±100 the full control effect; potency means the concentration at half of the fitted maximal effect.
SMILES,hNpr1 antagonist,HEK293 tox,3T3 cytotox,Luciferase inh
Cc1c(-c2ccccc2F)[nH]c2ccc(CNC(=O)CN3CC(=O)NC3=O)cc12,-5.1%,?,?,15.8µM*
O=C(NCc1ccncc1)c1nc2c(o1)CCN(Cc1ccccc1F)CC2,?,?,-26.1%[138 µM],i
O=C(Nc1cccnc1)c1nc2c(o1)CCN(Cc1ccc3[nH]ccc3c1)CC2,-14.9%[70.6 µM],100µM*,?,35.5µM*
O=C1NCCCCCCN(C(=O)CCc2ccccc2)[C@H]2C[C@H](c3nc(-c4cnccn4)no3)C[C@@H]12,0.7%,-10.5%,-24.3%,i
Cc1cnc(-c2ccncc2)n1CC1CN(C(=O)CCc2ccccc2)C1,nt,-0.4%,-16.8%,nt
COc1ccc2c(c1)c(CN1CCCCCCN(C)C(=O)[C@@H]3CCC[C@@H]31)cn2C,-13.3%,35.5µM*,28.2µM*,i
COc1ccc(CC(=O)NC2CCCN(c3cc(-c4ccc(OC)cc4)[nH]n3)C2)cc1 (stereo not drawn),0.0%,4.6%,1.1%,i
CC(C)(C)c1cc(C[C@@H]2C[C@H](NS(=O)(=O)c3ccccc3)C2(C)C)no1,-1.3%[70.6 µM],70.8µM*,?,i
Cc1ccc(-c2noc([C@@H]3Cc4nc[nH]c4CN3Cc3cccs3)n2)cc1,-17.7%[70.6 µM],79.4µM*,79.4µM*,28.2µM*
Fc1ccccc1-c1nnc([C@H]2CCN(Cc3ccccc3)C2)o1,1.4%[70.6 µM],-22.5%[172 µM],?,?
COc1cccc(-c2ccc(C(=O)N3CCC(NC(=O)Nc4ccc(Cl)cc4)CC3)cc2)c1,nt,10µM*,28.2µM*,nt
Cn1cnc(S(=O)(=O)N2CCOc3ccc(CN4CCc5ccccc5C4)cc3C2)c1,-0.4%,-25.5%,-15.4%,i
COc1ccc(C(=O)N2CCCC3(C2)NC(=O)N(Cc2cccc(Cl)c2)C3=O)cc1F (stereo not drawn),-1.0%,?,-20.7%,i
CCC(CC)NC(=O)C1CCc2nc(N3CCN(C(=O)C(C)C)CC3)sc2C1 (stereo not drawn),-4.2%,-27.8%,-4.2%,i
CC(C)C(=O)N[C@H]1C[C@@H](Cc2cc(COc3ccccc3)on2)C1(C)C,?,39.8µM*,63.1µM*,?
Cc1ccc(CNC(=O)c2ccc3c(c2)CN(CC2=Cc4ccccc4OC2)CCO3)cc1,?,28.2µM*,?,i
COCC1CN(C2CCC2)CC12CCN(C(=O)CCCc1ccccc1)CC2 (stereo not drawn),nt,31.6µM*,?,nt
O=C1NC(=NC2CCCC2)C2(CCCN([S+](=O)([O-])c3cccc(C(F)(F)F)c3)C2)N1c1cc(F)cc(F)c1 (stereo not drawn),-8.9%,?,?,i
Cc1cc2cc(-c3c(C)noc3C)nc(-c3ccccc3)c2o1,6.0%[70.6 µM],?,?,i
Cc1ccc(CNC(=O)C2(CCO)CC23CCOCC3)o1 (stereo not drawn),-2.8%,i,-0.8%,i
COCCn1c(=O)c(C(=O)NC2CCCC2)nc2cccnc21,nt,i,-15.0%[138 µM],nt
COc1ccc(-c2nc(CN3CC[C@H]4CC[C@@H](C3)N4)c(C)o2)c(OC)c1C,-1.1%,?,?,i
O=C(c1cncc(N2CCCC(CCc3cccc(F)c3)C2)n1)N1CCCCC1 (stereo not drawn),-14.7%,?,?,i
CSc1cccc(NC(=O)Cn2c(-c3ccc(F)cc3)nc(C)c(CCO)c2=O)c1,-17.2%,31.6µM*,?,i
COc1ccc(F)cc1-c1cccc(C(=O)NCCNC(=O)c2ccc(F)cc2)c1,nt,35.5µM*,?,nt
SMILES,hNpr1 antagonist,HEK293 tox,3T3 cytotox,Luciferase inh
CO[C@H]1C(=O)N(C2CCN(Cc3cccc(C)c3)CC2)[C@H]1c1ccncc1,nt,-5.8%,-24.1%,nt
Cc1ccc(-c2ccc(CN)cc2)cc1Cl,nt,31.6µM*,31.6µM*,nt
Cc1nc(CN2Cc3nc(-c4cc5ccccc5o4)ccc3OCC2=O)cs1,?,63.1µM*,?,?
COCCNC(=O)C1CCN(c2ccnc3ccnn23)CC1,nt,1.0%,-16.5%,nt
Cc1ccc(CN2Cc3[nH]cnc3C[C@H]2C(=O)NCc2ccc(C(F)(F)F)cc2)cc1,-17.8%[70.6 µM],70.8µM*,100µM*,i
c1cc(-c2noc([C@@H]3CCCN3Cc3ncc[nH]3)n2)cc(N2CCCC2)n1,-27.3%[70.6 µM],100µM*,?,i
COCCCn1c(=O)c(C(=O)NCCc2ccccc2)nc2cccnc21,nt,-0.4%,-23.0%,nt
CC(C)CNc1ccc2c(n1)C(C)(C(=O)NC1CC1)CN(Cc1ccccc1)C2 (stereo not drawn),-13.9%[70.6 µM],63.1µM*,?,i
N#Cc1ccc(CN2CCCC3(C2)NC(=O)c2ccccc2O3)cc1 (stereo not drawn),?,89.1µM*,?,i
COc1ccc(-c2ccc3onc(C)c3n2)cc1OC,-1.7%[70.6 µM],?,39.8µM*,i
COc1cc(-c2onc(C)c2C(=O)NCCCCc2ccccc2)cc(OC)c1OC,-5.2%,89.1µM*,?,i
Cc1ccc(NC(=O)Cn2c(C)cc3nc4n(c(=O)c32)CCCCC4)cc1Cl,-13.9%,28.2µM*,39.8µM*,i
Cn1cccc1CN1C[C@@H](CO)[C@H](NC(=O)c2ccccc2)C1,-14.7%,-16.4%,-10.9%,i
c1ccc(CCN2CCNc3cc(NCc4cccnc4)ncc3C2)cc1,4.1%[70.6 µM],50.1µM*,50.1µM*,i
Cc1nc(CN2C[C@H](C(=O)Nc3ccc(F)cc3)C[C@@H]2c2ccc(F)cc2)cs1,-0.6%[70.6 µM],100µM*,100µM*,i
Cc1ccc(CNC(=O)c2ccc3c(c2)CN(Cc2cncs2)CCO3)cc1,-11.4%,?,-9.5%,i
O=C(N[C@H]1CO[C@H]2[C@@H]1OC[C@H]2OCc1ccccc1)c1ccc(C(F)(F)F)cc1,?,79.4µM*,-29.1%[174 µM],?
CC1=C[C@@H](CNCc2ccccn2)[C@H](C(C)C)C[C@H]1Cc1nnc(-c2ccc(N(C)C)cc2)o1,-27.7%,11.2µM*,?,i
C[C@]1(CO)[C@H]2Cc3sc(NC(=O)c4ccc(F)cc4)nc3[C@@H](CC(=O)NC3CCCCC3)[C@]2(C)CC[C@H]1O,-0.8%,?,?,i
COc1cccc(-c2cc(-c3nc(C4CC(=O)N(C5CCCCC5)C4)no3)[nH]n2)c1 (stereo not drawn),?,?,?,i
COCCn1c(=O)c(C(=O)NC(C)c2ccc(F)cc2)nc2cccnc21 (stereo not drawn),nt,2.3%,-16.0%,nt
C=CCn1cc2c3c(cccc31)[C@H](CC(C)C)N[C@H](C(=O)NCc1ccc(OC)cc1)C2,-18.2%[70.6 µM],-1.0%[172 µM],-11.0%[174 µM],i

# From PubChem BioAssay
